From PubChem BioAssay
A3G deaminase – APOBEC3G DNA deaminase inhibitors, primary screen, biochemical, fluorescence, single-stranded DNA substrate, uHTS. DNA dC->dU-editing enzyme APOBEC-3G (Homo sapiens), Q9HC16. recombinant A3G, ssDNA deamination FAM/TAMRA fluorescence. inhibition, % at 20 µM. 330,000 tested, 0.28% active;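 active = inhibition of at least 40% at 20 µM, with no more than 30% in the related APOBEC3A deaminase screen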;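 note: plate controls were DMSO wells with A3G for no effect and wells lacking A3G enzyme for full effect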
APOBEC3A inh – APOBEC3A ssDNA deaminase inhibitors, primary screen, selectivity assay for APOBEC3G inhibitor project, biochemical, FAM/TAMRA oligo cleavage fluorescence; recombinant A3A, FAM/TAMRA ssDNA deamination fluorescence; inhibition, % at 20 µM; 330,000 tested, 0.41% active; AID 493011, 2011;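 active = at least 40% inhibition at 20 µM here, with at most 30% in a related deaminase screen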;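 note: plate controls were A3A with DMSO for no effect and wells lacking A3A enzyme for full effect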
NTR1 agonist – agonists of human NTR1, primary screen, imaging, U2OS cells, beta-arrestin-GFP, high content | Neurotensin receptor type 1 (Homo sapiens), P30989 | NTR1-U2OS beta-arrestin-GFP spot imaging, agonist mode | activation, % at 20 µM | 330,000 tested, 0.17% active | AID 493036, 2011;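 active = activation at or above 40% of the spot to cytoplasm intensity ratio, with at least 20 cells analyzed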;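 note: 0% = DMSO without peptide and 100% = 100 nM NTR1 peptide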
AHR act – AHR activators, primary screen, cell-based, luminescence, luciferase reporter, human; 320,000 tested, 2.5% active; activation, % at 5 µM; AHR-responsive luciferase reporter cells; Aryl hydrocarbon receptor (Homo sapiens), P35869; in the data active = activation above about 47%;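 note: 0% = vehicle wells and 100% = reference agonist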
Target sequence (P35869 whole entry, looked up): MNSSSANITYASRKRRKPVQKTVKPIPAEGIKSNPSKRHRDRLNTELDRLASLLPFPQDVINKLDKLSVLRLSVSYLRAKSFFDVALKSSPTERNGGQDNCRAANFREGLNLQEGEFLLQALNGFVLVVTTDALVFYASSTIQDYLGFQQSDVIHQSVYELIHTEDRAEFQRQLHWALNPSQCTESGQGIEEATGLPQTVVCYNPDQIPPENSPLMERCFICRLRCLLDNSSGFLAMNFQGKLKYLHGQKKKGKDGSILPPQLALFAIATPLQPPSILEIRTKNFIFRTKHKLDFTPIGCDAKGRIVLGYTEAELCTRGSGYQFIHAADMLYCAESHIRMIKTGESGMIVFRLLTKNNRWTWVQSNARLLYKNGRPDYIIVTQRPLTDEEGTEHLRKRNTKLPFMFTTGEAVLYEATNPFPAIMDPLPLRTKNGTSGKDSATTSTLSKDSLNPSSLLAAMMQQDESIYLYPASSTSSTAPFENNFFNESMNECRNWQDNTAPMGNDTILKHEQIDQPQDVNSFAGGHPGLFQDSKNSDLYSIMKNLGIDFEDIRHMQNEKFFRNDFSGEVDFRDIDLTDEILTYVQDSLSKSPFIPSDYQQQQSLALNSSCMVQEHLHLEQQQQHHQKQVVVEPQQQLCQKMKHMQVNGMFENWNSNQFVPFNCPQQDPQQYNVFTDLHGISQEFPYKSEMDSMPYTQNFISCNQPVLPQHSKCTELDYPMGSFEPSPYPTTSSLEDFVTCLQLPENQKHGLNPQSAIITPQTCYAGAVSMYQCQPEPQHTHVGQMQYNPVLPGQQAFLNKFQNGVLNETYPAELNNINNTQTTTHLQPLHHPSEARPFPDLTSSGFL
Active calls of the source: *. Shown are actives, neighbours in structure and some others; about 3.2% of the full set was active somewhere.

SMILES	A3G deaminase	APOBEC3A inh	NTR1 agonist	AHR act
CSc1nncn1/N=C/c1ccc2c(c1)OCO2	-1	8	-2	51*
CC(C)c1ccc(NC(=O)c2snc3ccc(Cl)cc23)cc1	-5	-1	19	55*
COC(=O)CN(c1cc([N+](=O)[O-])ccc1OC)S(C)(=O)=O	1	1	0	-2
Cc1cc(C)nc(N2CCCC(C(=O)Nc3ccc4c(c3)OCO4)C2)n1 (stereo not drawn)	-1	-5	-1	49*
CCOC(=O)c1cc(C#N)c(SCC(N)=O)[nH]c1=O	-5	-2	-1	-1
Cc1[nH]nc(N=Cc2c(O)n(C)c(=O)n(C)c2=O)c1-c1ccccc1	-6	-5	1	0
O=C(C[n+]1cc(Br)cc2ccccc21)c1ccc(Cl)cc1	-3	0	0	73*
COc1cc(/C=C(\NC(=O)c2cc(OC)c(OC)c(OC)c2)C(=O)NC(C(=O)O)c2ccccc2)cc(OC)c1OC (stereo not drawn)	23	2	0	0
COc1ccc(NC(=S)N(CCc2c(C)[nH]c3ccc(C)cc23)Cc2cccnc2)cc1	-9	-3	8	54*
Clc1ccc(C2Nc3cccc4cccc(c34)N2)cc1	17	3	2	60*
O=C(Nc1ccc(-c2nc3cc(Cl)ccc3o2)cc1)C1CCCO1 (stereo not drawn)	-9	3	-1	55*
Cc1cc2c(cc1S(=O)(=O)N1CCN(c3cccc(C)c3C)CC1)OCCN2C	-1	-2	0	3
CCOC(=O)C1(Cc2ccccc2C(F)(F)F)CCN(Cc2ccon2)CC1	-5	-9	1	1
CN(C(=O)Nc1ccc(C(C)(C)C)cc1)C1CCCCC1	-3	-1	0	2
Cc1cccc(-n2nc(C(=O)c3ccco3)cc(-c3nc4ccccc4[nH]3)c2=N)c1	-4	-3	10	28
Cc1csc(NC(=O)Nc2cccc(Cl)c2)n1	-5	-4	6	23
CCOc1ccc(S(=O)(=O)N2CCCC(C(=O)N3CCOCC3)C2)cc1C (stereo not drawn)	-5	-3	0	0
Oc1cc(OCc2ccccc2)ccc1-c1[nH]ncc1-c1ccccc1	-1	3	36	15
Cc1ccc(C)c(-c2nc3cc(N)ccc3o2)c1	-5	-5	3	-3
O=C(N/N=C/c1cc([N+](=O)[O-])ccc1Cl)c1cnccn1	-5	-3	-1	25
Cc1cc(C)c(C)c(OCC(O)CN2CCN(c3ccccn3)CC2)c1 (stereo not drawn)	10	0	0	1
COc1cc2[nH]c(=S)nc(NCc3cccs3)c2cc1OC	-5	1	1	60*
CCCCn1c(Cn2nc(C(=O)O)c3ccccc3c2=O)nc2cc(S(N)(=O)=O)ccc21	-9	-3	0	0
O=C(NNS(=O)(=O)c1ccc(F)cc1)C1CCN(Cc2cccc(F)c2)CC1	-5	0	1	0
Cc1ccsc1/C=C/c1ccc2cccc(O)c2n1	-4	-2	7	94*
SMILES	A3G deaminase	APOBEC3A inh	NTR1 agonist	AHR act
O=C(N/N=C/c1cc2c(c([N+](=O)[O-])c1)OCO2)c1ccncc1	3	17	-1	61*
COc1ccc(C(=O)COc2ccccc2C(N)=O)cc1	-2	0	0	3
O=C(CC(c1ccccc1)c1ccccc1O)NCc1ccccc1Cl (stereo not drawn)	-2	-2	2	1
CC1(C)O[C@@H]2[C@H](O1)[C@@H](CO)O[C@H]2n1ccc(=O)[nH]c1=O	-10	0	-2	1
CNC(=O)c1cc(Nc2nnc(C)c3ccccc23)ccc1OC	-2	1	-1	59*
S=C(Nc1ccccn1)Nc1ccccc1Cl	-3	-3	3	68*
Brc1c(-c2ccccc2)nc2n1Cc1ccccc1-2	0	1	5	54*
COc1ccccc1NC(=O)c1cc2ccc(O)cc2o/c1=N\O	2	1	4	-1
N#Cc1cc(-c2ccccc2)nn1-c1ccccc1	24	0	4	68*
Cc1ccc(C(=O)C(c2ccccc2)N2Cc3ccccc3C2=N)cc1 (stereo not drawn)	-5	11	16	65*
Cc1ccc(NC(=O)CN(C)C(=O)c2nn(C)c(=O)c3ccccc23)cc1	-8	-3	5	2
Cn1nc(C(F)(F)F)cc1C(=O)Nc1ccc(Cl)cc1	-6	-4	1	69*
Fc1ccc(C2c3[nH]c4ccccc4c3CCN2Cc2ccoc2)cc1 (stereo not drawn)	-5	0	3	51*
COc1cc(C)c(NC(=S)Nc2cccc(Cl)c2C)cc1OC	-11	-7	0	8
